Data taken from the supplement of paper PMC10849652.
The full data set covers some 7,900 targets. This sample favours those with a hit. About 0.6% of all pairs of compound and target were hits. A number with no mark means an inactive call.

Key:
Assay in all cases: log2 fold change, soluble protein after heating vs DMSO (PISA); higher = thermal stabilisation; K562 cells, 10 uM, 30 min; active = over 0.2 and 3.5 SD of the protein, either way, in both replicates (recomputed)
[1] = compound: CS(=O)(=O)c1ccc(-c2cnc(N)c(C(=O)Nc3ccccc3)n2)cc1
Outline: (§1)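 Quantification of soluble protein used TMTpro 16plex LC-MS/MS, with channel sums equalised. Samples were the supernatant after 21,000xg for 90 min of pooled aliquots from K562 cells (2×10^6 cells/mL) treated with 10 μM compound for 30 min, heated for 3 min over 48°C-58°C, and extracted in PBS with 0.5% NP-40 at 4°C. Values, from duplicates, describe thermal stability against control samples on a log2 fold-change scale.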

[2] = compound: C[C@@H](Oc1cc(-c2cnn(C3CCNCC3)c2)cnc1N)c1c(Cl)ccc(F)c1Cl [crizotinib]
Outline: as §1

[3] = compound: C[C@@H]1COCCN1C2=NC(=NC(=C2)C3(CC3)S(=O)(=O)C)C4=C5C=CNC5=CC=C4
Outline: as §1

[4] = compound: C[C@H](C1=CC=C(C=C1)C(=O)NC2=C3C=CNC3=NC=C2)N
Outline: as §1

[5] = compound: C[C@H](Nc1ncnc2nc[nH]c12)c1cc2cccc(Cl)c2c(=O)n1-c1ccccc1 [duvelisib]
Outline: as §1

[6] = compound: Cc1cc(Nc2cc(CN3CCOCC3)c3nc(C)c(Cc4ccc(Cl)cc4F)n3n2)n[nH]1 [gandotinib]
Outline: as §1

[7] = compound: Cc1cc(Nc2cc(N3CCN(C)CC3)nc(Sc3ccc(NC(=O)C4CC4)cc3)n2)n[nH]1 [tozasertib]
Outline: as §1

[8] = compound: Cc1cc(SCc2sc(-c3ccc(C(F)(F)F)cc3)nc2C)ccc1OCC(=O)O
Outline: as §1

[9] = compound: Cc1ccc(-n2nc(C(C)(C)C)cc2NC(=O)Nc2ccc(OCCN3CCOCC3)c3ccccc23)cc1 [doramapimod]
Outline: as §1

[10] = compound: Cc1ccc(C(=O)N(CCCN)[C@@H](c2nc3cc(Cl)ccc3c(=O)n2Cc2ccccc2)C(C)C)cc1 [ispinesib]
Outline: as §1

Chain of UniProt P25685 (P25685 whole entry, looked up): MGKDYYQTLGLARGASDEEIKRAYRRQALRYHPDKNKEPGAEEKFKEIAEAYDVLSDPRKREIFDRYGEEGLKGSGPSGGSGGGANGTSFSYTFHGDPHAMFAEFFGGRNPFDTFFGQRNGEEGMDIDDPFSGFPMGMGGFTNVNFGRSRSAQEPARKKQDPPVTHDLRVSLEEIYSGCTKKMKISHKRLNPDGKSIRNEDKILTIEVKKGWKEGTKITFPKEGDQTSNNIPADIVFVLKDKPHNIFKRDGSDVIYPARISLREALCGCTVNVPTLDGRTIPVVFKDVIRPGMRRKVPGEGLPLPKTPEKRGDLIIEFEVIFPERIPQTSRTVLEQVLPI
Chain of UniProt Q9H410 (Q9H410 whole entry, looked up): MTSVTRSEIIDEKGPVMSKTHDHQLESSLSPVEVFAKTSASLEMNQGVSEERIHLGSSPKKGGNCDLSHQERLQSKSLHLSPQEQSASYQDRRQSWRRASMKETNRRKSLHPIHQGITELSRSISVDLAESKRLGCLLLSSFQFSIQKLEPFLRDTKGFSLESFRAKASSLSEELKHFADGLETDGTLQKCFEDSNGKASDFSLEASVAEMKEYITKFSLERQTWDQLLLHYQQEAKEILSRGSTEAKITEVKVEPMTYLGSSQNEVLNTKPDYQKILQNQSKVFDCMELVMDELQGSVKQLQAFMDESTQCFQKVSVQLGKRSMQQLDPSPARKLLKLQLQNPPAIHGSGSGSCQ
Chain of UniProt P32519 (P32519 whole entry, looked up): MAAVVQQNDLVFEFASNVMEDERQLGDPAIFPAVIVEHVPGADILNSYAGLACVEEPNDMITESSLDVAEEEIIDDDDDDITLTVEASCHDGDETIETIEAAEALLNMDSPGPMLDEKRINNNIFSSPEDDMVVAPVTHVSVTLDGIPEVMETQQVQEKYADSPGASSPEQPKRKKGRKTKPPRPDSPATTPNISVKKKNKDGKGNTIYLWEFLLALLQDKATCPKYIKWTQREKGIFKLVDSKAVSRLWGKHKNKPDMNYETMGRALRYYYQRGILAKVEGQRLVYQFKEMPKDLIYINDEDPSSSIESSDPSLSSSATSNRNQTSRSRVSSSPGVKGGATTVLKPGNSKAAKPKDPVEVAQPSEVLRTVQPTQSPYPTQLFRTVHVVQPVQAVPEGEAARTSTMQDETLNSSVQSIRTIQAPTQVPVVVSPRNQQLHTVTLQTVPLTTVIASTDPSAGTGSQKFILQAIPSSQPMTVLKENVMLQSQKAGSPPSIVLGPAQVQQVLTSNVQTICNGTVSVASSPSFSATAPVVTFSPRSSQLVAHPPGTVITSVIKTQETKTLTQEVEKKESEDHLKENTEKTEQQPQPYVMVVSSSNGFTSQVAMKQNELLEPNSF
Chain of UniProt Q8IYI6 (Q8IYI6 whole entry, looked up): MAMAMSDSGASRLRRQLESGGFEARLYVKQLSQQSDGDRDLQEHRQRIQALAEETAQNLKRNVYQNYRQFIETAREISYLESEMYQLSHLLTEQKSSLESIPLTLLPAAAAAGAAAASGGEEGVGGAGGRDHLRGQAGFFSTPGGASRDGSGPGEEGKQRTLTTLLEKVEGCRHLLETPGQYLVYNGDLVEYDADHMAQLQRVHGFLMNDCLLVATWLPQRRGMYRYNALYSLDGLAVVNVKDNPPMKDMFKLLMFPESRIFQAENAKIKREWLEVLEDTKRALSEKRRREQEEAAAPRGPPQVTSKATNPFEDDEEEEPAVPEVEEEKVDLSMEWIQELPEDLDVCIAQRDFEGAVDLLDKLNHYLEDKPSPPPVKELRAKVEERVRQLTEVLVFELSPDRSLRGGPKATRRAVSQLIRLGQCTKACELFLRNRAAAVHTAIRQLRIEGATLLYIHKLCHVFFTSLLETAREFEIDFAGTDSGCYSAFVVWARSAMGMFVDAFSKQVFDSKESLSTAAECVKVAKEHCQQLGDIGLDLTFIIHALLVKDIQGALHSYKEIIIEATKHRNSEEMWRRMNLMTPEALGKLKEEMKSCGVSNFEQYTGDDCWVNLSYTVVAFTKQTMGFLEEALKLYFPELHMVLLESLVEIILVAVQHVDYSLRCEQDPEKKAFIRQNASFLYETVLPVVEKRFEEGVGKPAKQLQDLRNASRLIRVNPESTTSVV

| Target | log2 fold change [1] | log2 fold change [2] | log2 fold change [3] | log2 fold change [4] | log2 fold change [5] | log2 fold change [6] | log2 fold change [7] | log2 fold change [8] | log2 fold change [9] | log2 fold change [10] |
| --- | --- | --- | --- | --- | --- | --- | --- | --- | --- | --- |
| DNAJB1 (UniProt P25685) | -0.004 | -0.004 | 0.084 | 0 | 0.045 | -0.041 | -0.001 | 0.059 | -0.018 | 0.019 |
| EXOC8 (UniProt Q8IYI6) | -0.062 | -0.32 (active) | 0.109 | 0.053 | 0.004 | -0.203 | 0.048 | 0.063 | 0.007 | -0.364 (active) |
| ELF1 (UniProt P32519) | 0.093 | -0.06 | -0.006 | -0.007 | 0.032 | – | 0.008 | 0.057 | -0.039 | -0.038 |
| DSN1 (UniProt Q9H410) | -0.015 | -0.016 | 0.086 | -0.05 | 0.098 | – | 0.026 | -0.07 | 0.007 | 0.055 |
